Measured values taken from PubChem BioAssay AID1645838 (ICCB-Longwood Screening Facility, Harvard Medical School, 2021).
In all, about 2,000 compounds went through this assay and about 100 (5%) were called active. The sample holds actives, similar compounds and a random draw of the others, so the mix is not that of the screen. Cut-off read from the data, not from the text of the source: active = z-score above about 2; inactive = the rest. Positions of bridges follow the written chain, without caps; N, C: chain ends. Non-standard residues stand in square brackets, D forms with d. Residues, ends and D or L forms follow the SMILES beside them. hArg = N=C(N)NCCCC[CH](N)C(=O)O; Mpa = O=C(O)CCS

Test: modulators of mitochondrial supercomplex assembly, cell-based, luminescence, Hoechst nuclei count (AID 1645838);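 note: control cybrid cells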;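 for z-score: higher means more mitochondrial supercomplex formation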
Conditions: Cells, luminescence/Hoechst cell count ratio, supercomplex reporter; for z-score: stronger effect = higher value; for cell count: measured here: cell number, Hoechst nuclei count
[1] = library stock concentration (final well concentration not given) 80 uM
[2] = library stock concentration (final well concentration not given) 400 uM
[3] = library stock concentration (final well concentration not given) 2 mM
[4] = library stock concentration (final well concentration not given) 10 mM
[5] = library stock concentration (final well concentration not given) 46 uM
[6] = library stock concentration (final well concentration not given) 278 uM
[7] = library stock concentration (final well concentration not given) 1.67 mM

O=C(O)CCC/C=C\C[C@@H]1[C@@H](/C=C/[C@@H](O)C2CCCCC2)[C@H](O)C[C@@H]1O
z-score: -0.293 (inactive) | cell count: 5180

O=C1C[C@@H]2[C@@H](/C=C/[C@@H](O)COc3cccc(C(F)(F)F)c3)[C@H](O)C[C@@H]2O1
z-score: 0.782 (inactive) | cell count: 5240

COc1cc(N2CCOCC2)ccc1Nc1ncc(F)c(Nc2ccccc2NS(C)(=O)=O)n1
z-score [1]: -0.351 (inactive) | z-score [2]: -0.312 (inactive) | z-score [3]: 0.0927 (inactive) | z-score [4]: 3.16 (active) | cell count [1]: 5830 | cell count [2]: 5470 | cell count [3]: 5120 | cell count [4]: 1690

CNC(=O)c1ccccc1Nc1nc(Nc2ccc(N3CCOCC3)cc2OC)ncc1Cl
outcome (library stock 2 mM): inactive; censored for cell count | outcome (library stock 10 mM): inactive; censored for cell count | z-score [1]: -0.243 (inactive) | z-score [2]: -0.00453 (inactive) | cell count [1]: 6320 | cell count [2]: 5260

COc1cc(N2CCC(N3CCN(C)CC3)CC2)ccc1Nc1ncc(Cl)c(Nc2ccccc2S(=O)(=O)C(C)C)n1
outcome (library stock 10 mM): inactive; censored for cell count | z-score [1]: 0.0842 (inactive) | z-score [2]: 0.241 (inactive) | z-score [3]: 1.15 (inactive) | cell count [1]: 4260 | cell count [2]: 4220 | cell count [3]: 3560

CCC(O)/C=C/C=O (stereo unspecified)
z-score: 0.341 (inactive) | cell count: 4950

O=C1C(=Cc2cn(-c3ccccc3)nc2-c2ccc(OCc3ccc(Cl)cc3)cc2)SC(=S)N1CCS(=O)(=O)O
z-score [1]: 0.0314 (inactive) | z-score [2]: 0.372 (inactive) | z-score [3]: -0.323 (inactive) | z-score [4]: -0.219 (inactive) | cell count [1]: 5380 | cell count [2]: 4640 | cell count [3]: 5180 | cell count [4]: 4960

c1ccc(Nc2nc3c(s2)CCCc2[nH]ncc2-3)nc1
z-score [5]: -0.0827 (inactive) | z-score [6]: -0.00166 (inactive) | z-score [7]: -0.105 (inactive) | z-score [4]: 0.335 (inactive) | cell count [5]: 6250 | cell count [6]: 5830 | cell count [7]: 6080 | cell count [4]: 5550

NC(=O)C1CSSCCC(=O)NC(CCCCN=C(N)N)C(=O)NCC(=O)NC(CC(=O)O)C(=O)NC(Cc2c[nH]c3ccccc23)C(=O)N2CCCC2C(=O)N1 (stereo unspecified) ([Mpa][hArg]GDWPC-NH2; disulfide 1-7; configuration not given here)
z-score [5]: -0.201 (inactive) | z-score [6]: -0.18 (inactive) | z-score [7]: -0.38 (inactive) | z-score [4]: -0.0485 (inactive) | cell count [5]: 5770 | cell count [6]: 5930 | cell count [7]: 6620 | cell count [4]: 5820

CC(C)C1C(=O)NC(CCCN=C(N)N)C(=O)NCC(=O)NC(CC(=O)O)C(=O)NC(Cc2ccccc2)C(=O)N1C (stereo unspecified)
z-score [1]: 0.68 (inactive) | z-score [2]: 0.227 (inactive) | z-score [3]: 0.518 (inactive) | z-score [4]: 5.23 (active) | cell count [1]: 5020 | cell count [2]: 5060 | cell count [3]: 4260 | cell count [4]: 1780

CCCCC[C@H](O)/C=C/[C@@H]1[C@@H](C/C=C\CCCCOC)[C@@H](O)C[C@H]1O
z-score: -0.514 (inactive) | cell count: 5540

CCCCC[C@@H](O)[C@H]1C(=O)O[C@H](C)[C@@H](O)/C=C/C=C/C=C/C=C/C=C(\C)[C@@H](O)C[C@H](O)C[C@H](O)C[C@H](O)C[C@H](O)C[C@H](O)C[C@@H]1O
z-score: 0.375 (inactive) | cell count: 5780

Cc1cc(-c2ccccc2)nc2cc(C(=O)Nc3cccc(O)c3)nn12
z-score [1]: 0.0171 (inactive) | z-score [2]: 0.0308 (inactive) | z-score [3]: -0.473 (inactive) | z-score [4]: -0.672 (inactive) | cell count [1]: 5500 | cell count [2]: 5070 | cell count [3]: 5150 | cell count [4]: 5110
